Where “and” joins values, the source holds several entries; their conditions need not be identical. Equal entries are not always repeated. Results filed as inconclusive are left out. The source holds several records for some structures; these can differ, active in one and inactive in another. Calls of active or inactive are those of the source. How the source made its calls, unless noted: active means hit-call score of the fitted dose curve at least 0.9, where 1 is the maximum; inactive means score below 0.9.
Experiments:
[1] = read-out: Monokine induced gamma interferon (MIG), CXCL9 (gene 4283); assay: BSK_3C_MIG: BioMAP Diversity Plus: 3C Assay for Monokine induced gamma interferon (MIG) Biomarker Activity (AID 2283021); details: primary human endothelial cells (HUVEC); actives raise or lower the signal;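 on AC50: MIG protein level measured by immunoassay in the treated endothelial cultures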
In short: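 HUVEC, 3C system; 24 h chemical exposure; MIG by ELISA; bidirectional fit vs DMSO baseline.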

[2] = molecular target: human Vitamin D Receptor (VDR), VDR (gene 7421) (UniProt P11473); assay: ATG_VDR_TRANS: Attagene TRANS-FACTORIAL HepG2 Assay for human Vitamin D Receptor (VDR) (AID 2283022; active means hit-call score of the fitted dose curve at least 0.9, where 1 is the maximum)
In short: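 HepG2 cells were transiently transfected with multiple GAL4-UAS reporter units, so signal reflects exogenous chimeric receptor-Gal4 activity. After 24 h compound exposure, reporter mRNA was measured by RT-PCR, fluorescent labelling and capillary electrophoresis, fitted for gain of signal versus DMSO.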

[3] = BSK_3C_SRB: Viability Assessment in the BioMAP Diversity Plus: 3C Assay (AID 2283023); details: primary human endothelial cells (HUVEC);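 further: fitted both ways against DMSO so a hit may be signal rise or drop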
In short: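 Primary human umbilical vein endothelial cells in the 3C system were read 24 h after compound dosing. Total protein was stained with 0.1% sulforhodamine B after 10% TCA fixation and read at 560 nm, with bidirectional fitting against DMSO as baseline.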

[4] = read-out: Pselectin, SELP (gene 6403); assay: BSK_4H_Pselectin: BioMAP Diversity Plus: 4H Assay for Pselectin Biomarker Activity (AID 2283026); details: primary human endothelial cells (HUVEC); actives raise or lower the signal
In short: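 HUVEC, 24 h chemical exposure; P-selectin read by ELISA. Bidirectional curve fit vs DMSO baseline; gain or loss of signal scored.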

[5] = BSK_4H_SRB: Viability Assessment in the BioMAP Diversity Plus: 4H Assay (AID 2283027); details: primary human endothelial cells (HUVEC);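 further: cells exposed to compound for 24 h before staining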;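 on AC50: curves fitted both ways versus DMSO so AC50 may be loss or gain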
In short: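 Cytotoxicity readout: sulforhodamine B (0.1%) staining of total protein after 10% TCA fixation, measured at 560 nm in human umbilical vein endothelium at 24 h. DMSO set the baseline; fitting was bidirectional.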

[6] = BSK_BE3C_SRB: Viability Assessment in the BioMAP Diversity Plus: BE3C Assay (AID 2283028); details: primary human bronchial epithelial cells;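 on AC50: fitted both ways so AC50 may mark signal gain or loss versus DMSO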
In short: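 Human primary bronchial epithelial cells were exposed to test chemicals for 24 h. Total protein in parallel cultures was then measured by staining with 0.1% sulforhodamine B after 10% TCA fixation, with absorbance read at 560 nm. Activity was fitted bidirectionally against DMSO.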

[7] = read-out: Thrombomodulin, THBD (gene 7056); assay: BSK_3C_Thrombomodulin: BioMAP Diversity Plus: 3C Assay for Thrombomodulin Biomarker Activity (AID 2283029); details: primary human endothelial cells (HUVEC); actives raise or lower the signal
In short: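 HUVEC, 3C conditions; compound 24 h; thrombomodulin by ELISA; bidirectional curve fit vs DMSO baseline; parallel SRB total-protein staining for cytotoxicity.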

[8] = read-out: Urokinase-type plasminogen activator receptor (uPAR), PLAUR (gene 5329); assay: BSK_4H_uPAR: BioMAP Diversity Plus: 4H Assay for Urokinase-type plasminogen activator receptor (uPAR) Biomarker Activity (AID 2283030); details: primary human endothelial cells (HUVEC); actives raise or lower the signal
In short: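 Primary human umbilical vein endothelial cells were exposed to chemical for 24 h before cell-surface uPAR was quantified by ELISA. Activity was fitted bidirectionally against the DMSO negative control baseline.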

[9] = read-out: Vascular endothelial growth factor receptor 2 (Homo sapiens) (UniProt P35968); assay: BSK_4H_VEGFRII: BioMAP Diversity Plus: 4H Assay for Vascular endothelial growth factor receptor 2 (VEGFR2) Biomarker Activity (AID 2283031); details: primary human endothelial cells (HUVEC); actives raise or lower the signal;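 on AC50: cell-surface VEGFR2 protein level quantified by ELISA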
In short: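 Primary human umbilical vein endothelial cells in the BioMAP 4H system were dosed with test chemical, and 24 h later VEGFRII was measured by ELISA. Activity was fitted bidirectionally against DMSO as negative control and baseline.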

[10] = read-out: Human Leukocyte Antigen - DR isotype (HLADR), HLA-DRA (gene 3122); assay: BSK_BE3C_HLADR: BioMAP Diversity Plus: BE3C Assay for Human Leukocyte Antigen - DR isotype (HLADR) Biomarker Activity (AID 2283032); details: primary human bronchial epithelial cells; actives raise or lower the signal
In short: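 Primary human bronchial epithelial cells (BE3C); 24 h chemical exposure; HLA-DR by ELISA; bidirectional curve fit vs DMSO baseline.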

[11] = read-out: Vascular cell adhesion molecule 1 (VCAM1), VCAM1 (gene 7412); assay: BSK_4H_VCAM1: BioMAP Diversity Plus: 4H Assay for Vascular cell adhesion molecule 1 (VCAM1) Biomarker Activity (AID 2283033); details: primary human endothelial cells (HUVEC); actives raise or lower the signal
In short: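 HUVEC, 24 h post-dose; VCAM-1 by ELISA. Bidirectional curve fit vs DMSO baseline. Parallel SRB total-protein stain (0.1% SRB after 10% TCA fixation, 560 nm) for cytotoxicity.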

[12] = read-out: Interferon-gamma inducible Protein 10 (IP10), CXCL10 (gene 3627); assay: BSK_BE3C_IP10: BioMAP Diversity Plus: BE3C Assay for Interferon-gamma inducible Protein 10 (IP10) Biomarker Activity (AID 2283034); details: primary human bronchial epithelial cells; actives raise or lower the signal
In short: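 ELISA readout of IP-10 in BE3C system: primary human bronchial epithelial cells, 24 h post-dosing; bidirectional curve fit vs DMSO baseline.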

[13] = read-out: Monokine induced gamma interferon (MIG), CXCL9 (gene 4283); assay: BSK_BE3C_MIG: BioMAP Diversity Plus: BE3C Assay for Monokine induced gamma interferon (MIG) Biomarker Activity (AID 2283035); details: primary human bronchial epithelial cells; actives raise or lower the signal
In short: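 hu bronchial epithelial 1° cells, 24 h cpd; MIG by ELISA; bidirectional fit, DMSO = baseline.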

[14] = read-out: Plasminogen activator inhibitor-1 (PAI1), SERPINE1 (gene 5054); assay: BSK_BE3C_PAI1: BioMAP Diversity Plus: BE3C Assay for Plasminogen activator inhibitor-1 (PAI1) Biomarker Activity (AID 2283037); details: primary human bronchial epithelial cells; actives raise or lower the signal
In short: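 ELISA read-out of PAI-1 from human bronchial epithelial primary cells, 24 h post-dosing; bidirectional curve fit vs DMSO baseline, gain or loss of signal scored.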

[15] = read-out: urokinase plasminogen activator (uPA), PLAU (gene 5328); assay: BSK_BE3C_uPA: BioMAP Diversity Plus: BE3C Assay for urokinase plasminogen activator (uPA) Biomarker Activity (AID 2283038); details: primary human bronchial epithelial cells; actives raise or lower the signal
In short: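 Human primary bronchial epithelial cells were exposed to chemical for 24 h, then uPA levels were measured by ELISA. Responses were fitted bidirectionally against DMSO as negative control and baseline. Parallel SRB staining of total protein gauged overt cytotoxicity.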

[16] = read-out: Urokinase-type plasminogen activator receptor (uPAR), PLAUR (gene 5329); assay: BSK_BE3C_uPAR: BioMAP Diversity Plus: BE3C Assay for Urokinase-type plasminogen activator receptor (uPAR) Biomarker Activity (AID 2283039); details: primary human bronchial epithelial cells; actives raise or lower the signal
In short: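 ELISA readout of uPAR on human lung primary bronchial epithelial cells, 24 h post-dosing. Bidirectional curve fit relative to DMSO vehicle baseline; gain or loss of signal both scored.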

[17] = read-out: Interleukin-6 (IL6), IL6 (gene 3569); assay: BSK_CASM3C_IL6: BioMAP Diversity Plus: CASM3C Assay for Interleukin-6 (IL6) Biomarker Activity for (AID 2283040); details: primary human coronary artery smooth muscle cells; actives raise or lower the signal
[18] = BSK_3C_Vis: BioMAP Diversity Plus: 3C Assay for Morphology Visualization (AID 2283025); details: primary human endothelial cells (HUVEC);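 further: fitted both ways so gain or loss versus DMSO counts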;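 on AC50: light microscopy image of cell morphology used as background control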
In short: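 HUVEC, 3C system; light microscopy of morphology at 24 h post-dose. Bidirectional fit vs DMSO baseline. Secondary readout, background-control function.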

[19] = read-out: Transforming growth factor beta 1 (TGFb1), TGFB1 (gene 7040); assay: BSK_BE3C_TGFb1: BioMAP Diversity Plus: BE3C Assay for Transforming growth factor beta 1 (TGFb1) Biomarker Activity (AID 2283036); details: primary human bronchial epithelial cells; actives raise or lower the signal
In short: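 Read-out: ELISA for TGF-b1 in primary human bronchial epithelial cultures, 24 h post-dose. Bidirectional curve fitting vs DMSO control; gain or loss of signal both scored.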

[20] = read-out: Matrix Metallopeptidase 1 (MMP1), MMP1 (gene 4312); assay: BSK_BE3C_MMP1: BioMAP Diversity Plus: BE3C Assay for Matrix Metallopeptidase 1 (MMP1) Biomarker Activity (AID 2283024); details: primary human bronchial epithelial cells; actives raise or lower the signal
In short: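 ELISA read-out of MMP1 in human lung bronchial epithelial primary cultures, 24 h post-dose; bidirectional curve fit vs DMSO baseline, gain or loss of signal scored.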

Measured: AC50

human Vitamin D Receptor (VDR), VDR (gene 7421), sequence (P11473 whole entry, looked up, the tested form may be a part): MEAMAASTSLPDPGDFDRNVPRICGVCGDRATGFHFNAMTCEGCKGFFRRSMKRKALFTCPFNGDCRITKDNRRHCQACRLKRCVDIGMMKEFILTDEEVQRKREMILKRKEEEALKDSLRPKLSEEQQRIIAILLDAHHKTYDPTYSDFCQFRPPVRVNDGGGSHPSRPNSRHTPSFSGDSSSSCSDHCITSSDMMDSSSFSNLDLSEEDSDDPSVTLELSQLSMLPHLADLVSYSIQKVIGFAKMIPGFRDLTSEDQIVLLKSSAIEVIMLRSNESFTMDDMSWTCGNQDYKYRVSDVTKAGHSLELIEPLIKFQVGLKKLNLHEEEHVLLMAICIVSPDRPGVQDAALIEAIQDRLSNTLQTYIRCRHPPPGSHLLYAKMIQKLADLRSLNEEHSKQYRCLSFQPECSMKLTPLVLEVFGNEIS

O=C(CC(=O)C(F)(F)C(F)(F)C(F)(F)F)c1cccs1
inactive: [2] | [7] | [9]
active: [1] 51.9 µM and 52.2 µM | [3] 24.1 µM and 43.7 µM | [4] 19.1 µM and 20.2 µM | [5] 34.4 µM and 44.3 µM | [6] 30 µM and 37.9 µM | [8] 49.1 µM and 54.8 µM | [9] 8.16 µM | [10] 20.4 µM and 23.8 µM | [11] 27.6 µM and 31 µM | [12] 19.5 µM and 18.9 µM | [13] 24.6 µM and 42 µM | [14] 10.9 µM and 10 µM | [15] 47.4 µM and 46 µM | [16] 45.6 µM | [17] 38.1 µM and 20.8 µM

O=C(c1ccccc1)c1ccccc1
not listed: [5] | [20]
inactive: all other assays above

CCCCc1oc2ccccc2c1C(=O)c1cc(I)c(OCCN(CC)CC)c(I)c1
inactive: [7]
active: [1] 25.7 µM | [2] 47.5 µM | [3] 8.48 µM | [18] 9.65 µM | [4] 9.72 µM | [5] 13.1 µM | [6] 25.4 µM | [8] 15.1 µM | [9] 21.2 µM | [10] 15.1 µM | [11] 19.6 µM | [12] 12 µM | [13] 23.3 µM | [19] 12.2 µM | [14] 18.8 µM | [15] 20.1 µM | [16] 20.6 µM | [17] 27800 nM

CC[N+](CC)(CC)Cc1ccccc1
active: [17] 87.5 nM
not listed: [13] | [20]
inactive: all other assays above

O=C1OC2(c3ccccc31)c1cc(I)c(O)c(I)c1Oc1c2cc(I)c(O)c1I
active: [3] 12 µM | [20] 3.22 µM | [18] 22.5 µM | [4] 12 µM | [7] 7.01 µM | [8] 8.51 µM | [9] 3.36 µM | [10] 4.33 µM | [12] 13.6 µM | [19] 3.9 µM | [14] 4.07 µM | [15] 8.35 µM | [16] 6.1 µM | [17] 900 nM
inactive: [1] | [2] | [5]

O=S(=O)(O)C(F)(F)C(F)(F)C(F)(F)C(F)(F)C(F)(F)C(F)(F)C(F)(F)C(F)(F)C(F)(F)C(F)(F)F
active: [3] 18.5 µM and 14.5 µM | [6] 12.9 µM and 10.8 µM | [10] 18.2 µM and 15.8 µM | [12] 13.3 µM and 12 µM | [14] 7.29 µM and 5.4 µM | [16] 21.5 µM
inactive: [1] | [2] | [4] | [5] | [7] | [8] | [9] | [11] | [15] | [16] | [17]

O=C(O)C(F)(F)OC(F)(F)C(F)(F)OC(F)(F)C(F)(F)OC(F)(F)C(F)(F)C(F)(F)C(F)(F)F
inactive: [2] | [7] | [9] | [17]
active: [1] 58.2 µM and 54.8 µM | [3] 26.1 µM and 24 µM | [20] 5.81 µM and 5.41 µM | [4] 48.1 µM and 54.2 µM | [5] 47.9 µM and 52.7 µM | [6] 7.88 µM and 7.84 µM | [7] 52 µM | [8] 43.5 µM and 43.6 µM | [9] 47.7 µM | [10] 3.73 µM and 3.7 µM | [11] 48.4 µM and 50.2 µM | [12] 4.85 µM and 4.88 µM | [14] 4.78 µM and 4.58 µM | [15] 3.94 µM and 3.9 µM | [16] 5.83 µM and 5.88 µM

C[C@]12CC[C@@H]3c4ccc(O)cc4CC[C@H]3[C@@H]1C[C@@H](O)[C@@H]2O
not listed: [13] | [20]
inactive: all other assays above

C=CC(C)(CCC=C(C)C)OC(C)=O (stereo not given)
active: [3] 28.9 µM | [18] 37.4 µM | [4] 31 µM | [5] 34.2 µM | [8] 28.9 µM | [9] 31.5 µM | [10] 30.2 µM | [11] 30.5 µM | [12] 26.6 µM | [16] 27.1 µM
inactive: [1] | [2] | [6] | [7] | [19] | [14] | [15] | [17]

CC1=NN(c2ccccc2)C(=O)C1
not listed: [2] | [13]
inactive: all other assays above

Reference: PubChem BioAssay (EPA / NIEHS)
